Consider one sequence from publication PMC7862700, “An all-to-all approach to the identification of sequence-specific readers for epigenetic DNA modifications on cytosine”.

What all share (assay): DAPPL (digital affinity profiling via proximity ligation, sequencing); 10 mM Tris-HCl pH 7.5, 50 mM NaCl, 1 mM DTT, 4% glycerol, room temperature, 30 min; GST-TFs on glutathione beads, 16-mer random dsDNA library, 0.1% formaldehyde crosslink after washing; high values mean tight binding
Common to all, as to conditions: protein: recombinant; tags: N-terminal GST; dsDNA, one strand shown

The target of experiment [1] is T1, ELK1 (Homo sapiens, UniProt P19419 1-428).
T1 sequence: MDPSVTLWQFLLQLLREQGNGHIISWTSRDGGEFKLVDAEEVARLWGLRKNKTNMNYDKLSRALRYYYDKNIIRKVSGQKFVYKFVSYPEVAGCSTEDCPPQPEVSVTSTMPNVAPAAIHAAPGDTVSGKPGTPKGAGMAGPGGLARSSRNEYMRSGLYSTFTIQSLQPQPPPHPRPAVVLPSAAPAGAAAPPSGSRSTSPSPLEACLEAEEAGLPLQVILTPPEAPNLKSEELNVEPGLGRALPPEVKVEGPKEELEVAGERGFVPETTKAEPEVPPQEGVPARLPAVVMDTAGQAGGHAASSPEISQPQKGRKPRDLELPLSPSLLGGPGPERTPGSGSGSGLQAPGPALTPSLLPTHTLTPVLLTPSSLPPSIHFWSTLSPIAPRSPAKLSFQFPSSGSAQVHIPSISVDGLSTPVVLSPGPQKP
Summed up: (§1)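 A tag-only sample was pooled with DNA-barcoded human transcription factors that had been expressed in yeast as GST fusions and captured on glutathione beads. The pools were incubated for 30 min at room temperature with 200 nmole of a random double-stranded 16-mer DNA library in Tris/NaCl/DTT/glycerol buffer, then washed, crosslinked with 0.1% formaldehyde, proximity-ligated (BsaI/T4 ligase, 1 h, 37 °C), PCR-amplified and sequenced on an Illumina NextSeq500. Binding signal is each hexamer's read frequency for a factor divided by its frequency for the tag-only sample.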

Experiment [2] deals with T2, GABPA (Homo sapiens, UniProt Q06546 1-454).
T2 sequence: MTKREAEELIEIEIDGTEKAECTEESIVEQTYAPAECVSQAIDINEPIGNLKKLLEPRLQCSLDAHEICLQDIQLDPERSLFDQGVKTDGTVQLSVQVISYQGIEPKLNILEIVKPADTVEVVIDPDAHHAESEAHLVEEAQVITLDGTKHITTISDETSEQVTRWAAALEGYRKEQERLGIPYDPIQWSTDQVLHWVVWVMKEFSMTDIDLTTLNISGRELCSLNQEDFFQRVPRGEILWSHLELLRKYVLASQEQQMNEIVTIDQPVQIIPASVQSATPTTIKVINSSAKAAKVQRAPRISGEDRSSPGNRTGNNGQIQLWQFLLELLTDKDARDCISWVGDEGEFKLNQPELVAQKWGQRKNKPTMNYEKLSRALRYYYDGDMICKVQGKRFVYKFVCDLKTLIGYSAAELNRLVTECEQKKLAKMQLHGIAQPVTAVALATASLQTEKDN
A digest of the protocol:
as §1

Experiment [3] has as its target T3, ERG (Homo sapiens, UniProt P11308 1-479).
T3 sequence: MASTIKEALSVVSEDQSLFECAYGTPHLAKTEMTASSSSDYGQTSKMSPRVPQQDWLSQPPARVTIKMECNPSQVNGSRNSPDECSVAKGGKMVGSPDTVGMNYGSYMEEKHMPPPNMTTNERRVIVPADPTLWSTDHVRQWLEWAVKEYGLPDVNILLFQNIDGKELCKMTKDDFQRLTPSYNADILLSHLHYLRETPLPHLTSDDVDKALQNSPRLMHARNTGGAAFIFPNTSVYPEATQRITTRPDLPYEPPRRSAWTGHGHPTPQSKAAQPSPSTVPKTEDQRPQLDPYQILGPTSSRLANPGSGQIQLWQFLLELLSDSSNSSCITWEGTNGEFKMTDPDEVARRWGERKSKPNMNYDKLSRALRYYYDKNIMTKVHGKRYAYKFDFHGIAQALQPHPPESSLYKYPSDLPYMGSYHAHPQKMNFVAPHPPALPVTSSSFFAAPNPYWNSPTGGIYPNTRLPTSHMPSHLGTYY
A digest of the protocol:
as §1

In experiment [4] the target is ELF1 (Homo sapiens, UniProt P32519 1-619). Summed up: as §1
Experiment [5] has as its target T4, EHF (Homo sapiens, UniProt Q9NZC4 1-300).
T4 sequence: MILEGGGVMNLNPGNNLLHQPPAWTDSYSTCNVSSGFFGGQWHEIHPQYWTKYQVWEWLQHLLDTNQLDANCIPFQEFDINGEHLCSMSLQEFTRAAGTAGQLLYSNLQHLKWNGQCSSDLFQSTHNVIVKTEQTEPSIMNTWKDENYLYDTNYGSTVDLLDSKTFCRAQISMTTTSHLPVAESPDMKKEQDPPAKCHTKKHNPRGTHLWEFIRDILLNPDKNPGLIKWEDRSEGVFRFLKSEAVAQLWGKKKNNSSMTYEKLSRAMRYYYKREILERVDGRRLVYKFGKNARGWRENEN
A digest of the protocol:
as §1

The target in experiment [6] is SPIB (Homo sapiens, UniProt Q01892 1-262). Summed up:
as §1

Experiment [7] addresses T5, ELK3 (Homo sapiens, UniProt P41970 1-407).
T5 sequence: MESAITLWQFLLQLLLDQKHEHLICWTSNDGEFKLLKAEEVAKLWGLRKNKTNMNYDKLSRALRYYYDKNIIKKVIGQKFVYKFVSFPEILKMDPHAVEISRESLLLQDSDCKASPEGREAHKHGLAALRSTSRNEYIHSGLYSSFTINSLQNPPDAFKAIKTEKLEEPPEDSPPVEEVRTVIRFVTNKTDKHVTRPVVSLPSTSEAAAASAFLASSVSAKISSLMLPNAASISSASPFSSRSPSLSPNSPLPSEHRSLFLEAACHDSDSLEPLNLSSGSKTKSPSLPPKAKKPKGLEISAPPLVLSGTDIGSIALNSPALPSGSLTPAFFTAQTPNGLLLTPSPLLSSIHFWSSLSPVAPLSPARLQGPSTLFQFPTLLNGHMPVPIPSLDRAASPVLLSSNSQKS
Summed up: as §1

For experiment [8], the target named is ETV5 (Homo sapiens, UniProt P41161 1-510). Summed up:
as §1

Experiment [9] concerns the target T6, SPIC (Homo sapiens, UniProt Q8N5J4 1-248).
T6 sequence: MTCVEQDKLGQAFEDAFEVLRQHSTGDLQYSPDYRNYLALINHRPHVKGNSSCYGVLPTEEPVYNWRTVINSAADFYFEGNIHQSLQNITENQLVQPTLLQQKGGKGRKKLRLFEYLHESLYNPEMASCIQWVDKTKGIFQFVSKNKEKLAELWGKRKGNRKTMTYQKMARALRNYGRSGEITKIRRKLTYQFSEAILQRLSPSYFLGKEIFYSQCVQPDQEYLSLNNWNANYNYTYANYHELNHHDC
A digest of the protocol: as §1

Experiment [10] deals with ELF4 (Homo sapiens, UniProt Q99607 1-663). Summed up: as §1
Experiment [11] addresses T7, ELK4 (Homo sapiens, UniProt P28324-2 1-405).
T7 sequence: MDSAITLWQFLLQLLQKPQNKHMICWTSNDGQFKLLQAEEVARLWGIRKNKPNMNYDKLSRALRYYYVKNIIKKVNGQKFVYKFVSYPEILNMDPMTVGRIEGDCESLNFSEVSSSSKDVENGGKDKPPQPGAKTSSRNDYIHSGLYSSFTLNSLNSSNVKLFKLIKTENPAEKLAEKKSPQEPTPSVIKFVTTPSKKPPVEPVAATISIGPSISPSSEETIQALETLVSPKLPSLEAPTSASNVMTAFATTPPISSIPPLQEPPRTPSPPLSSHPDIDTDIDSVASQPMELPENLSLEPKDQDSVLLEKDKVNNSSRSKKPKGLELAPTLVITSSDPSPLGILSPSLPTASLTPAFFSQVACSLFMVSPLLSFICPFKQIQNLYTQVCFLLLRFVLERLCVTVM
Summed up: as §1

For experiment [12], the target named is ETV1 (Homo sapiens, UniProt P50549 1-477). Summed up:
as §1

Experiment [13] concerns the target T8, ERF (Homo sapiens, UniProt P50548 1-548).
T8 sequence: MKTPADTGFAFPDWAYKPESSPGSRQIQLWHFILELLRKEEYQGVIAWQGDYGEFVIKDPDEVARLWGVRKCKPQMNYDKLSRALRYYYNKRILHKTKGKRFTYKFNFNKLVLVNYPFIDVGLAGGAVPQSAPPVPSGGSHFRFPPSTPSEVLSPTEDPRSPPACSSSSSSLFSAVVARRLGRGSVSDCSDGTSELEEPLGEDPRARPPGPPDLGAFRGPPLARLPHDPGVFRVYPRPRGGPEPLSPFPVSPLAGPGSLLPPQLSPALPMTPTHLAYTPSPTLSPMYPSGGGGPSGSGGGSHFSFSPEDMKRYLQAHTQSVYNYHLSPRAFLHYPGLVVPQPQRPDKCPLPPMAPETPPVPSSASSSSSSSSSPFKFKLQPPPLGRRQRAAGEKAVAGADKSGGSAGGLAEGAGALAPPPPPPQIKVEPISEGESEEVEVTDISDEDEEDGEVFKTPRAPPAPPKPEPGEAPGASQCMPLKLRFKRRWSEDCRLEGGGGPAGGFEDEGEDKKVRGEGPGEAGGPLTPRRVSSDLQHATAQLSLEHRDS
Summed up:
as §1

For experiment [14], the target named is T9, ETV3L (Homo sapiens, UniProt Q6ZN32 1-361).
T9 sequence: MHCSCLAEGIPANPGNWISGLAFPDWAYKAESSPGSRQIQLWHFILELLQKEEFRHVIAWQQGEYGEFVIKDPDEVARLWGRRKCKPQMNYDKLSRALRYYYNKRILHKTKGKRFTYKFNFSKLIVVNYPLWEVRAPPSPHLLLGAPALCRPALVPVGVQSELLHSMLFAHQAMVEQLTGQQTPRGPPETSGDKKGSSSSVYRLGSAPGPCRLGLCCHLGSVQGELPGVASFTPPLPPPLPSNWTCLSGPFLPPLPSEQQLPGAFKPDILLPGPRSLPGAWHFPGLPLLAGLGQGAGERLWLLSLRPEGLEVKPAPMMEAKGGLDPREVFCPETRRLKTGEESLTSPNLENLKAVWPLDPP
Summed up:
as §1

Experiment [15] addresses T10, ETS2 (Homo sapiens, UniProt P15036 1-469).
T10 sequence: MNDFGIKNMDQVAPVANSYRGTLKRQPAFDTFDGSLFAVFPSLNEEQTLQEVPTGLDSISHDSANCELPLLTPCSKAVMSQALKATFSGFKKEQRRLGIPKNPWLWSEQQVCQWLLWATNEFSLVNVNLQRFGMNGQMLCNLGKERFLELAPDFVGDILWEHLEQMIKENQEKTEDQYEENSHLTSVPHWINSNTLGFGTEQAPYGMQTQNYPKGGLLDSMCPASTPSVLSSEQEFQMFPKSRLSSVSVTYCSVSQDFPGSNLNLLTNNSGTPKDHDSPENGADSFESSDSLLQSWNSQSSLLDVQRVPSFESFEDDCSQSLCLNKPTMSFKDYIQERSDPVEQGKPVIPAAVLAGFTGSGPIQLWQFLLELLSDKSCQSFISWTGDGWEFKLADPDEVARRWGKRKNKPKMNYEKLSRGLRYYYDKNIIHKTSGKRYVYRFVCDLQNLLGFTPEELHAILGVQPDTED
A digest of the protocol: as §1

For experiment [16], the target named is T11, SPDEF (Homo sapiens, UniProt O95238 1-335).
T11 sequence: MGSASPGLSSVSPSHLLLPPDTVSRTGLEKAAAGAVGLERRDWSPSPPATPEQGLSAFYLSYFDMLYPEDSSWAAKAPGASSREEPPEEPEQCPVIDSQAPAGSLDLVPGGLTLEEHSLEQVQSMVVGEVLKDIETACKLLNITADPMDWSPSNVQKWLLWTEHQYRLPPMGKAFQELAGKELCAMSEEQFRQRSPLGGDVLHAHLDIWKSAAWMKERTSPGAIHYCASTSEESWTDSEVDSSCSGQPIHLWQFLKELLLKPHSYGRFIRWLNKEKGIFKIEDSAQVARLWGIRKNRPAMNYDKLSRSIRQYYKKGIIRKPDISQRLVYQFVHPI
Summed up: as §1

Experiment [17] has as its target T12, ETV7 (Homo sapiens, UniProt Q9Y603 1-341).
T12 sequence: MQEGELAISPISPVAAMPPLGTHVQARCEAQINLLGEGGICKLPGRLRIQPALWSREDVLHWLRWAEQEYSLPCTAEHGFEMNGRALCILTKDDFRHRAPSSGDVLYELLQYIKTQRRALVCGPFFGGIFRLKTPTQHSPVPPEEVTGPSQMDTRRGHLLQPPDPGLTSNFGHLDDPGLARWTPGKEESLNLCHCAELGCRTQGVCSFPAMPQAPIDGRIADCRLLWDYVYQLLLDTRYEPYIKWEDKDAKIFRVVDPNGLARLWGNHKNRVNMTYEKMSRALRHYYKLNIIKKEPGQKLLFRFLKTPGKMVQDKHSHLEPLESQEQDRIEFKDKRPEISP
Summed up: as §1

Experiment [18] has as its target T13, ETV3 (Homo sapiens, UniProt P41162-2 1-143).
T13 sequence: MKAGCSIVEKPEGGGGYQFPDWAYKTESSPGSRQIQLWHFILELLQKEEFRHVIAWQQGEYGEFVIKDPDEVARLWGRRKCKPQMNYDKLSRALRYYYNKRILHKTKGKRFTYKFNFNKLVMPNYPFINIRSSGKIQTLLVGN
Summed up:
as §1

Sequence of ETV5 (P41161 whole entry): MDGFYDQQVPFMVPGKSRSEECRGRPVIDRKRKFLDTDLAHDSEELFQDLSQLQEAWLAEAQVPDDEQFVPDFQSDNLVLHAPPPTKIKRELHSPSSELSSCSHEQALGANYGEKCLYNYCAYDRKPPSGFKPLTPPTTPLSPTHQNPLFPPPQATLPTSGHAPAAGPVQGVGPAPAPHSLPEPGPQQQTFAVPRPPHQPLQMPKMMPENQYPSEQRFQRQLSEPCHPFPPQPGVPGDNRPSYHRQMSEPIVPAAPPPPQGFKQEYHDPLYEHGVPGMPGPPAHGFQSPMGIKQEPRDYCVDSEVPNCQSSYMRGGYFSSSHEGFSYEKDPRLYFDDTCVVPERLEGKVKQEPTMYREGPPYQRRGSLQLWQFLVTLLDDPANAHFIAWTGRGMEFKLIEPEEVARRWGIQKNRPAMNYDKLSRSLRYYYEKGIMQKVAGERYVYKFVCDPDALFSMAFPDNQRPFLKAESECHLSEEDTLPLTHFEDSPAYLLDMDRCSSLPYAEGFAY
Sequence of SPIB (Q01892 whole entry): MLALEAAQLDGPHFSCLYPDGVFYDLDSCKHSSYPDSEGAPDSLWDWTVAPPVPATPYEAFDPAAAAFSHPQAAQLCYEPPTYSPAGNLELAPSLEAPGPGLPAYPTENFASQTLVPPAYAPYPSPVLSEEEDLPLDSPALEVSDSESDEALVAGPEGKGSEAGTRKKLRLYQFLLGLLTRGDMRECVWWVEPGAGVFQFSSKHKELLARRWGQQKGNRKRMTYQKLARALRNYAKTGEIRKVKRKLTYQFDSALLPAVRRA
Sequence of ELF1 (P32519 whole entry): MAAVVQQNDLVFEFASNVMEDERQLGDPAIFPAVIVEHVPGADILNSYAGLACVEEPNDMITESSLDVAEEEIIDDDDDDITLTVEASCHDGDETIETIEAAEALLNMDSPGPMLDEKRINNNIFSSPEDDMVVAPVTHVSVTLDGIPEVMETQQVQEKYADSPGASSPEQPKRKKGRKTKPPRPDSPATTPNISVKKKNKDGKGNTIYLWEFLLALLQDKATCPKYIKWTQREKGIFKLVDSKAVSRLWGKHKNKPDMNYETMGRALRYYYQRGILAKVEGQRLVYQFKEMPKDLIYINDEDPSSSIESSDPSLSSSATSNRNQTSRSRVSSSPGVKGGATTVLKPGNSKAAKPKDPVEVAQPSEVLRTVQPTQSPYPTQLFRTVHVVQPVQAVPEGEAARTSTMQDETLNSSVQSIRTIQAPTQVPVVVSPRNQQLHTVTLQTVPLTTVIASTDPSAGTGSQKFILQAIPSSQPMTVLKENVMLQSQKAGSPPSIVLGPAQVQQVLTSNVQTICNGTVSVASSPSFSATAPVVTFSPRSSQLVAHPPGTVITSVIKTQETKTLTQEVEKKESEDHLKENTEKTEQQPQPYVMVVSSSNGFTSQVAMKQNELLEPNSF
Sequence of ETV1 (P50549 whole entry): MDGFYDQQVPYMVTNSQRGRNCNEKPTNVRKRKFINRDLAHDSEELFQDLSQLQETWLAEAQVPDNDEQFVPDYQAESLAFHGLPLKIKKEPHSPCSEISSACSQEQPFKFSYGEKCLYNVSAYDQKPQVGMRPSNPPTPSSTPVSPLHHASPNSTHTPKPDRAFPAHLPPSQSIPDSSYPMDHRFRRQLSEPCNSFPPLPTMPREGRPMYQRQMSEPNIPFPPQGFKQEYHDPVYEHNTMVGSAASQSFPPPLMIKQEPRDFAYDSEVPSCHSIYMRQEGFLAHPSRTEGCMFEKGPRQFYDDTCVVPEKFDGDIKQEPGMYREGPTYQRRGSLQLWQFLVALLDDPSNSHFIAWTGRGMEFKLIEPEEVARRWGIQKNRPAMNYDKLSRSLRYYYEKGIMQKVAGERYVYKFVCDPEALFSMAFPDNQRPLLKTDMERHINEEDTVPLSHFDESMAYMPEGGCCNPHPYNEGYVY
Sequence of ELF4 (Q99607 whole entry): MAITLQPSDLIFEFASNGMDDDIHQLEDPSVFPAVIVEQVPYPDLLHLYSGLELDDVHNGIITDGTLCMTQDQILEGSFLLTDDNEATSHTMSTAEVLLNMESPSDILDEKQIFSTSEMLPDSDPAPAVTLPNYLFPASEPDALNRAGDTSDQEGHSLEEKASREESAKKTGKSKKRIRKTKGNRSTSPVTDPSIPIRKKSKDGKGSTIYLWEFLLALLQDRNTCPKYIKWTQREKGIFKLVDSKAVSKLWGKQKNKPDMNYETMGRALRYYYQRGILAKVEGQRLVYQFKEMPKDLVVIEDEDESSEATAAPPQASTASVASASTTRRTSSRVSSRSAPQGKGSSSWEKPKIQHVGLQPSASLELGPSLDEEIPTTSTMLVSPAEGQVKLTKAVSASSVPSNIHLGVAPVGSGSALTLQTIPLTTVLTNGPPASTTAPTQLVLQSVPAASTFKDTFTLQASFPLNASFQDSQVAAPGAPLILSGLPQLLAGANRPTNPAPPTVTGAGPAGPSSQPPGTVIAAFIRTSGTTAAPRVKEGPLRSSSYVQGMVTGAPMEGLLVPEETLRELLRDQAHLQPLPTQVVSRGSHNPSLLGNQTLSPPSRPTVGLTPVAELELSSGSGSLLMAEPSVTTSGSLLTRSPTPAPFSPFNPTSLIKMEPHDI

Turning to TGCAGC, the binding signal is 1.07 fold enrichment (6-mer frequency, TF over GST control) in experiment [1]; 1.16 fold enrichment (6-mer frequency, TF over GST control) in experiment [2]; 1.06 fold enrichment (6-mer frequency, TF over GST control) in [3]; 1.09 fold enrichment (6-mer frequency, TF over GST control) in [4]; 1.09 fold enrichment (6-mer frequency, TF over GST control) in experiment [5]; 1.17 fold enrichment (6-mer frequency, TF over GST control) in experiment [6]. Also, the binding signal is 1.07 fold enrichment (6-mer frequency, TF over GST control) in experiment [7]; 1.03 fold enrichment (6-mer frequency, TF over GST control) in experiment [8]; 1.22 fold enrichment (6-mer frequency, TF over GST control) in experiment [9]; 1.1 fold enrichment (6-mer frequency, TF over GST control) in experiment [10]; 1.15 fold enrichment (6-mer frequency, TF over GST control) in [11]; 1.02 fold enrichment (6-mer frequency, TF over GST control) in [12]. The binding signal is 1.13 fold enrichment (6-mer frequency, TF over GST control) in experiment [13]; 1.07 fold enrichment (6-mer frequency, TF over GST control) in experiment [14]; 1.1 fold enrichment (6-mer frequency, TF over GST control) in [15]; 1.15 fold enrichment (6-mer frequency, TF over GST control) in experiment [16]; 1.04 fold enrichment (6-mer frequency, TF over GST control) in experiment [17]; 1.05 fold enrichment (6-mer frequency, TF over GST control) in [18].
